Results: the supplement of paper PMC10681739

Target: RUNX1 (UniProt Q01196)
Assay: TF binding intensity (PBM fluorescence), negative control probe (arbitrary fluorescence units); higher = stronger binding
Procedure: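 gcPBM negative-control 36-bp genomic probes lacking TF binding sites. Each was incubated with recombinant human ETS1 or RUNX1 alone and detected by antibody fluorescence. Values are medians over replicate spots (4 spots for the ETS1-RUNX1 arrays, 3 for the ETS1-ETS1 array). The probes sit in constant array flanks that are not printed.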

Sequence of RUNX1 (Q01196 whole entry): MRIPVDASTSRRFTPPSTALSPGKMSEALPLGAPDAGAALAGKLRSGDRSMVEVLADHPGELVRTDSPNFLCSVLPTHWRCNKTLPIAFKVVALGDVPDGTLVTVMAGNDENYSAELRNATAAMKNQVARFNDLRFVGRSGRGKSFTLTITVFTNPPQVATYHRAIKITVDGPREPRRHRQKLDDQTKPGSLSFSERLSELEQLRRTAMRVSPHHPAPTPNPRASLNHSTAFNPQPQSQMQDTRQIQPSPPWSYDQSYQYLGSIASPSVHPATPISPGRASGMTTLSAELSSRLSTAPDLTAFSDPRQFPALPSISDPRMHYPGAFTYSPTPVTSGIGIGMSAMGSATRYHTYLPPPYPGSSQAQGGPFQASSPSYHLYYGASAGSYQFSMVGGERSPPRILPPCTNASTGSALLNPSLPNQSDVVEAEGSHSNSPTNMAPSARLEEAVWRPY

Sequence | TF binding intensity
GGGCCTGCGCGCGCACTTCCGCTCTCCCCTCCGGCT (protein concentration 2 nM) | 759
TATCACTTCTGGCGAAGGAAATGGAAGAATCTATGG (protein concentration 2 nM) | 1010
CAACGTTCTTCTGTTCTTCCGTCTGTCGACCGAACT (protein concentration 2 nM) | 945
GACGAGCCCGGTGGCAGGAAGTGACAGTGAGAAACT (protein concentration 2 nM) | 965
CTTCTGTCTCCAAAACGGAAATAATAACTTGAGATT (protein concentration 2 nM) | 989
TGGGCGGGGAGAGGACGGAAGGAGTAGGCTTCGGGA (protein concentration 2 nM) | 1020
GCTCCATCACCTCCTCTTCCGGTCCCTCCTCTAGGG (protein concentration 2 nM) | 1160
TCGAACAGAATGGAACGGAACGGAACGGAGCGTAAC (protein concentration 2 nM) | 1650
CTGATTCACTGCCCTCTTCCGCTCTGAGGCGTCGCC (protein concentration 2 nM) | 1030
GGGAGAGATGGGGCGCGGAAGGAACGAGGCGGGACG (protein concentration 2 nM) | 1350
AGGAGTTTGCTCATCCTTCCGGATCCAAAGGCTGCG (protein concentration 2 nM) | 712
AATTCTGGGGAGCGAAGGAAATTGGCTTTCGAGGCG (protein concentration 2 nM) | 1200
ACTACCCTCCGCCCTCTTCCGCCGCCGCCGCCGCCT (protein concentration 2 nM) | 1200
AAGTAAGCCCCGCCCCGGAACGGGCAGAAGTAGAGG (protein concentration 2 nM) | 1060
CCATGATGTTTGTGATTTCCGGCAGATGATGAGTAA (protein concentration 2 nM) | 970
CCCTGCAGCGCGTCCTTTCCGGCCCGCCCCATGCAC (protein concentration 2 nM) | 922

Sequence | TF binding intensity
CTGCTCGGCCAGGTCCGGAAAGAGAGAACGGGCTGG (protein concentration 2 nM) | 859
GTCCAGGCAAGAAACAGGAAGTGTGTCATGCACAGA (protein concentration 2 nM) | 870
CTCCCTTGCTCACAACTTCCTCTTGCTGTCTGCTTC (protein concentration 2 nM) | 1170
ATCAAGGCGCGGCGGCGGAAAAATGTGAAATGGCTT (protein concentration 2 nM) | 920
CCTTTTTCGCCTCCTTTTCCTGCCCCAAGACTAGAG (protein concentration 2 nM) | 1290
GGCCAGAGGAGGGCGCGGAAGTGTTGCCTGGGTGAG (protein concentration 2 nM) | 917
GTTCCAGAAACGTCACATCCGGCGCCCGCTCCGCCC (protein concentration 2 nM) | 890
GCCTCACAAAAGAACAGGATGTTGTTGATTTGTCAC (protein concentration 2 nM) | 828
ACCCCATTTCAGTCATTTCCTGCTGCAACTAAGTCA (protein concentration 2 nM) | 1070
ACAGCTGAATTCTCACTTCCTTCGTCTCTGAGCCTG (protein concentration 2 nM) | 874
GTGTTTTGCAGCGAAAGGAAATCTCGCTCTTCGGAA (protein concentration 2 nM) | 882
GCAGTCAGCCCTTCCCTTCCTGTCCGTCAACTCCGG (protein concentration 2 nM) | 875
AGGAGGAGATGGGACAGGAAGGAATAGATGGGAGCA (protein concentration 2 nM) | 1720
TCCCTGCTGGTCCTGGTTCCGGCACACCAGGCCCTC (protein concentration 2 nM) | 864
TCTGAAGGAGCCGGGCGGAAAGAAGCCGAGGCGCGC (protein concentration 2 nM) | 798
GGGTGCAGAAGCCAGCGGAAGCGGAGCGCTACAAGC (protein concentration 2 nM) | 784
